Screens from PubChem.
HCV inh: blocks hepatitis C virus | Potency, µM (top dose mostly 41.8 µM), hits mostly inhibitors | Huh7.5.1 HCVcc-Cre infection, luciferase reporter, 44 h | 340,000 tested, 3.4% active
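Luciferase read-out (15 sec integration) after a 15 min room-temperature substrate step quantifies HCVcc-Cre infection. Cells, 1,000 per well, had compound added 4 h post-plating, then virus at ~0.5 moi, and were cultured 44 h.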
Pf growth 96h: P. falciparum growth inhibition at 96 hour, primary screen for plastid delayed-death inhibitors; P. falciparum luciferase reporter growth, 96 h; Potency, µM (doses to about 28.7 µM), usual class: inhibitors; 320,000 tested, 6.9% active; AID 504834
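Luminescence readout: decreased luciferase signal marks inhibited growth of reporter-expressing P. falciparum in infected red cells (2% hematocrit, 0.05% parasitemia final), exposed to compound two generations (96 h, 37 C, 5% CO2).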
Shiga toxin inh: Shiga toxin inhibition. Vero cells, Shiga toxin protein synthesis inhibition reporter. inhibition, % at 38.7 µM. 290,000 tested, 9.2% active. AID 2315; in the data active means inhibition mostly above about 28%, no sharp cut-off; inactive means mostly below about 43%
Pf growth 48h: P. falciparum growth inhibition at 48 hours (one generation); P. falciparum luciferase growth in erythrocytes, 48 h; Potency, µM (titrated, usually from 28.7 µM), hits mostly inhibitors; 310,000 tested, 5.9% active
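Erythrocytes infected with P. falciparum carrying an integrated firefly luciferase reporter (2% hematocrit, 0.1% parasitemia final) were exposed to compounds in RPMI 1640 with 0.5% Albumax at 37 C, 5% CO2. Growth inhibition was scored as reduced luminescence.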
HCMV inh: human cytomegalovirus inhibition; HFF cells, HCMV-luciferase reporter, 72 h; hits give low values; activity change, negative = inhibition, % at 57.5 µM; 410,000 tested, 4.5% active; in the data active means activity change below about -60%; inconclusive means no clear call, values can overlap the other calls; inactive means above about -39%
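Luciferase read-out from HCMV-luciferase-infected HFFs (MOI 1 PFU/cell) 72 h post infection at 37C; compounds added after 16 h cell attachment; activity normalized between buffer-only basal and Salinomycin (10uM) inhibitor controls.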
CHX counter: counter-screen for Shiga toxin inhibitors: cycloheximide protein synthesis inhibition. cell reporter, cycloheximide protein synthesis inhibition counterscreen. max response, %. 300,000 tested, 12% active. AID 2314; in the data active means max response mostly above about 13%, no sharp cut-off; inactive means mostly below about 14%; further: read at 38.3 µM for the half of the compounds with a filed dose
Numbers stand for hits; . = inactive; ? = inconclusive; / = no result given; ! = not active in a repeat. Rows were chosen to be rich in hits. Some 21% of all compounds tested hit in one or more screens of this group. Unless noted, the call rests on the fitted dose curve; in most records, active means well fitted inhibition curve with a large enough effect; inconclusive means small, poorly fitted or top-dose-only effect, or another doubt; inactive means no such curve, though single readings can be large or run the other way.

SMILES	HCV inh	Pf growth 96h	Shiga toxin inh	Pf growth 48h	HCMV inh	CHX counter
CC(=O)c1cc(Cl)ccc1OC(=O)c1ccco1	.	/	.	.	.	.
Cc1ccc(S(=O)(=O)N2CCC[C@H]2C(=O)NC2=NCCS2)cc1	.	/	/	/	.	/
O=C1c2cccc3cccc(c23)C(=O)N1CC1CCN(CC(O)COCc2ccc3c(c2)OCO3)CC1 (stereo not given)	10µM	?	.	9.28µM	.	.
O=C(N[C@@H](Cc1ccccc1)c1nc2ccccc2[nH]1)c1ccc([N+](=O)[O-])cc1	/	/	/	/	.	/
Cc1ccc(F)cc1NC(=S)NCCc1ccccc1	10µM	.	.	.	.	.
COc1ccc(NC(=O)CN(C)C(=O)c2ccc(-c3ccccc3Cl)o2)cc1	?	0.33µM	/	0.37µM	.	/
COc1cc2ccccc2cc1C(=O)N1CC(C)CC(C)C1 (stereo not given)	.	0.294µM	.	0.329µM	.	.
O=[N+]([O-])c1ccc(CSc2nc3ncc(Br)cc3[nH]2)cc1	.	.	.	?	-62	.
COc1ccccc1C(=O)Nc1onc2c1CCCC2	/	/	/	/	.	/
CC(C)Sc1nnc(SCC(=O)NCCCN2CCCC2=O)s1	.	?	/	.	?	/
COc1ccc(OC)c(CC(=O)Nc2ccc3c(c2)CCC3)c1	.	.	.	.	.	.
Cc1nc2ccccn2c1C(=O)NC1CCCc2ccccc21 (stereo not given)	7.1µM	?	.	9.3µM	-72	.
CCOC(=O)c1[nH]c(CO)c(C(=O)OCC)c1C	.	.	.	.	.	.
CCOc1cc(NC(=O)c2cccs2)c(OCC)cc1NC(=O)CCC(=O)NCC1CCCO1 (stereo not given)	.	?	.	.	.	.
COc1cc(O)c(C(CC(=O)N2CCCCC2)c2cc(OC)c(OC)c(OC)c2)c(OC)c1 (stereo not given)	.	?	81!	.	.	47!
CCN(CC)C(=O)/C=C/c1ccccc1	.	.	/	.	.	/
Cc1ccc(-c2cn3nc(-c4ccccc4)c(-c4ccccc4)nc3n2)cc1	.	.	.	?	.	16
NC(N)=NCc1cccc(I)c1	7.08µM	10.7µM	/	?	-65.7	/
CCn1cc(CN(C)S(=O)(=O)c2ccc3ccccc3c2)c(C)n1	7.94µM	.	.	.	-68.4	.
CC(C)N(Cc1nc(-c2ccc(Cl)cc2)no1)C(=O)c1ccc(C(C)(C)C)cc1	/	/	/	/	.	/
O=C(COc1ccccc1Cl)N1CCN(C(=O)c2ccco2)CC1	.	.	.	.	.	.
CC1/C(=N/O)CC(c2ccccc2)NC1c1ccccc1 (stereo not given)	.	?	.	/	.	.
C/C(=N\NC(=O)c1cccs1)c1ccc2c(c1)OCO2	.	.	117	.	.	64
COc1cccc(-c2nc(-c3ccccc3)no2)c1	.	?	63	.	.	37
CC1C(=NO)C(C)C(c2ccccc2)NC1c1ccccc1 (stereo not given)	.	/	.	.	.	.
SMILES	HCV inh	Pf growth 96h	Shiga toxin inh	Pf growth 48h	HCMV inh	CHX counter
O=C(NCC1CCCCC1)c1ccc(=O)[nH]c1	.	.	.	?	.	.
COc1cc(NS(=O)(=O)c2ccc(C)c(C)c2)c(OC)cc1Cl	.	6.6µM	.	.	-69	.
COc1cc(CNCCN2CCOCC2)ccc1OCc1cccc(Cl)c1	8.91µM	11.7µM	.	/	.	.
CCCNC(=O)Cn1cnc2sc(C(=O)Nc3ccc4c(c3)OCO4)c(C)c2c1=O	.	.	.	.	.	.
Cc1cccc(NS(=O)(=O)c2cc(C(=O)N3CCN(C)CC3)ccc2C)c1	.	9.3µM	.	/	.	.
CC(=NCc1cccnc1)c1c(O)n(-c2ccc(Cl)cc2)c(=O)[nH]c1=O	.	.	.	.	.	.
COC(=O)c1nn(-c2ccc3c(c2)OCO3)cc1O	.	.	.	.	.	33.2
Cn1cccc1CC(=O)NNC(=S)NC(=O)c1ccc(F)cc1	.	?	.	.	.	.
COc1ccc(OC)c(NC(=O)c2ccno2)c1	.	.	.	.	.	.
CCCc1cc(NC(=O)COC(=O)c2ccc(O)cc2O)n(-c2ccccc2)n1	11µM	/	/	/	.	/
Cc1cccc(C)c1NC(=O)Cn1c(=O)n(Cc2ccc3c(c2)OCO3)c(=O)c2oc3ccccc3c21	/	/	/	/	.	/
Cc1nc2ccccc2nc1N1CCC(C)CC1	.	/	.	.	.	.
Cc1ccc(NC(=O)CCSc2nnc(-c3ccco3)o2)cc1	?	?	.	.	.	.
COc1ccc(-c2csc(Nc3ccccc3)[n+]2CC(O)c2ccc([N+](=O)[O-])cc2)cc1 (stereo not given)	8.91µM	1.47µM	.	1.31µM	.	18.2
CCN(C(=O)c1ccco1)c1nc(-c2ccc(OC)cc2)cs1	22µM	?	.	.	.	41
Cc1nn2c(NCCCn3ccnc3)cc(C(C)C)nc2c1-c1ccccc1	.	8.28µM	.	2.08µM	?	.
Cc1ccc(-c2nnc(SC(C)C(=O)NCC3CCCO3)nc2-c2ccc(C)cc2)cc1 (stereo not given)	?	9.3µM	/	13µM	.	/
Cc1ccc(S(=O)(=O)N2CCCCC2)cc1NC(=O)CN1CC=C(c2ccccc2)CC1	?	10µM	.	?	.	.
Fc1ccc(CCNC(=S)Nc2ccc(F)cc2)cc1	.	.	47.0	.	?	36.0
Cc1cccc(Nc2nc(-c3ccc(O)cc3O)cs2)n1	?	.	109	.	.	38
Cn1nc(C(F)(F)F)c(-c2cccc(C(F)(F)F)c2)c1NC(=O)c1nccnc1C(=O)O	.	.	.	.	.	.
Cc1ccc(C(=O)O/N=C(\N)c2ccccn2)c(C)c1	?	.	.	?	-69.5	.
CC(C)(C)SCCNC(=O)COc1ccc(Cl)cc1	.	?	.	.	.	11
Cc1cccc(Cc2c(C)nc3c(C(=O)NCc4ccco4)cnn3c2C)c1	?	.	.	?	.	.
Cc1cc2ncn(S(=O)(=O)N3CCCCC3)c2cc1C	.	/	.	.	.	.
SMILES	HCV inh	Pf growth 96h	Shiga toxin inh	Pf growth 48h	HCMV inh	CHX counter
Cc1cccc(C(=O)N[C@H](C(=O)Nc2nc(C)cs2)C(C)C)c1	.	.	.	.	.	.
COc1ccc(-c2cc(C(=O)N3CCCC(C(F)(F)F)C3)c3ccccc3n2)cc1 (stereo not given)	?	.	/	?	.	/
N#Cc1nc(COc2ccc(Br)cc2)oc1N1CCN(Cc2ccccc2)CC1	?	.	.	.	.	.
CCCCNc1c(-c2ccc(SC(C)CC)c(OC)c2)nc2ccc(Cl)cn12 (stereo not given)	.	/	/	/	.	/
O=C(Nc1ccc(F)cc1)N1CCOCC1	.	?	.	.	.	.
Cc1[nH]n(-c2ccccc2)c(=O)c1C=NC1CCCCC1	.	.	49	.	.	14
Cc1cccc(NC(=S)NCc2ccccn2)c1	.	.	.	.	.	.
